Laboratory results: PubChem BioAssay (NCI)
The panel holds about 83,000 compounds, 20% with a hit somewhere; the sample as a whole holds those more often.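 Compound tested at a single concentration for 48 hours in 96-well plates; a percent growth value below 10 was scored as active.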 Unmarked numbers belong to inactive results. Active and inactive are the calls of the source.

What was measured:
Assay in all cases: NCI-60 one-dose screen, 48 h (100 = growth as untreated, 0 = no growth, -100 = all killed)
Conditions in all cases: 10 µM
NCI-H23 lung = test system: NCI-H23 lung
NCI-H226 lung = test system: NCI-H226 lung
HOP-62 NSCLC = test system: HOP-62 NSCLC
NCI-H460 lung = test system: NCI-H460 lung
HOP-92 NSCLC = test system: HOP-92 NSCLC
NCI-H522 lung = test system: NCI-H522 lung
A549/ATCC NSCLC = test system: A549/ATCC NSCLC
786-0 renal = test system: 786-0 renal
COLO 205 colon = test system: COLO 205 colon

| Structure (SMILES) | growth (NCI-H23 lung) | growth (NCI-H226 lung) | growth (HOP-62 NSCLC) | growth (NCI-H460 lung) | growth (HOP-92 NSCLC) | growth (NCI-H522 lung) | growth (A549/ATCC NSCLC) | growth (786-0 renal) | growth (COLO 205 colon) |
| --- | --- | --- | --- | --- | --- | --- | --- | --- | --- |
| CCN(CC)CCOc1cccc2c1C(=O)c1cccc(OCCN(CC)CC)c1C2=O | 42.2% | 36.6% | 37% | 13.9% | 36.5% | 42.8% | 17.5% | 38.6% | 6.57% (active) |
| CCOC(=O)CN(c1sc(C)c(C)c1C(=O)OCC)S(=O)(=O)c1ccc(C)cc1 | 94.3% | 77.2% | 94.1% | 98% | 85.2% | 108% | 91.6% | 92.8% | 108% |
| COc1ccc(/C=C2/SC(=S)NC2=O)c(OC)c1OC | 73.9% | 81.6% | 69.2% | 90.3% | 36.8% | 73.3% | 79.5% | 87.9% | 105% |
| CCCCN(CCCC)C(=O)[C@H](CC)[C@@H]1CC[C@@H](C)[C@@H]([C@H](C)[C@@H](O)[C@@H](C)C(=O)[C@H](CC)C2O[C@]3(C=C[C@@H](O)[C@]4(CC[C@@](C)([C@H]5CC[C@](O)(CC)[C@H](C)O5)O4)O3)[C@H](C)C[C@@H]2C)O1 (stereo partly drawn) | -11.8% (active) | -2.42% (active) | 7.81% (active) | -4.44% (active) | -25.6% (active) | -18.4% (active) | 9.11% (active) | 17.4% | -77.6% (active) |
| COc1ccc(/C(C#N)=C/c2cccc(OC)c2OC)cc1 | 80% | 89% | 88% | 108% | 86.4% | 58.8% | 67.5% | 93.8% | 88.8% |
| O=C1/C=C/[C@@H](O)[C@@H]2C[C@@H](O)C[C@H]2/C=C/CCC[C@@H](C(F)(F)F)O1 | 81.4% | 59.9% | 99.3% | 104% | 99.4% | 88% | 99.3% | 92.6% | 22% |
| COc1cc2cc(Oc3ccc(NC(=O)Nc4ccc(Cl)c(Cl)c4)cc3)c(C)nc2cc1OC | 8.26% (active) | 7.74% (active) | 55.2% | 3.68% (active) | -9.31% (active) | -13.7% (active) | 4.35% (active) | 20.3% | 4.03% (active) |
| COc1ccc(-c2nnc(SCC(=O)Nc3ccc(C(=O)/C=C/c4ccccc4)cc3)n2-c2ccccc2)cc1OC | 80.8% | 50.4% | 102% | 37.1% | 78.4% | 53.8% | 51.9% | 67.1% | 56.1% |
| COc1ccc(-c2n[nH]nc2-c2cc(OC)c(OC)c(OC)c2)cc1 | 10.8% | 63.2% | 46.2% | 2.7% (active) | -1.89% (active) | -24.5% (active) | 20.4% | 16.9% | -18.5% (active) |
| CN(C)CCCOc1ccc(OCCCN(C)C)c2c1C(=O)c1ccccc1C2=O | -19.6% (active) | -5.49% (active) | -1.4% (active) | 0.0676% (active) | -0.93% (active) | -48.5% (active) | 3.96% (active) | 16.6% | -57.9% (active) |
| CN(C)CCOc1ccc(-c2nc3sccn3c2-c2ccnc(S(C)(=O)=O)n2)cc1 | 103% | 102% | 87.5% | 103% | 57% | 106% | 95% | 105% | 114% |
| COc1cccc(C2C(C#N)=C(N)Oc3cc(N)ccc32)c1 (stereo not drawn) | 37.8% | 70% | 45.4% | 11.9% | 36.9% | -0.592% (active) | 20.2% | 53.9% | 18.1% |
| O=C(Nc1ccc(NS(=O)(=O)c2ccc(F)cc2)cc1)C12CC3CC(CC(C3)C1)C2 | 94.9% | 92% | 104% | 101% | 106% | 86.4% | 86.6% | 103% | 101% |
| O=C(CCNC(=O)c1nc(-c2ccccc2)n(-c2ccc(Cl)cc2)n1)NO | 101% | 96.7% | 83.7% | 104% | 108% | 82.4% | 88.6% | 96.2% | 94.8% |
| O=C1/C(=C/c2ccc3c(c2)OCO3)SC(=S)N1C1c2ccccc2Oc2ccccc21 | 89.8% | 97.9% | 98.3% | 107% | 90.7% | 95.8% | 109% | 97.6% | 99.7% |
| COC(=O)C1(O)NC(=C(C#N)C#N)C(C#N)=C1C(=O)c1ccc(OC)c(OC)c1 (stereo not drawn) | 103% | 93.6% | 96.1% | 100% | 90.3% | 90.3% | 91.9% | 101% | 120% |
| NNC(=O)Oc1c(Cl)cc(Cl)cc1[N+](=O)[O-] | 97.8% | 106% | 94.6% | 110% | 115% | 96.9% | 96.9% | 105% | 110% |
| COc1cc(/C=C/c2cc(/C=C/c3ccc(O)c(OC)c3)nc(N)n2)ccc1O | -2.79% (active) | 11.7% | 4.85% (active) | 5.54% (active) | -21.2% (active) | -41.3% (active) | 10.1% | -58.9% (active) | -50.4% (active) |
| CCOc1ccccc1/C=N/N1CCCCCC1 | 89.3% | 88.2% | 97.3% | 107% | 86.9% | 102% | 117% | 119% | 108% |
| CNC(=O)c1cn(C2CC2)c2cc(N3CCN(C(=O)c4cc(OC)c(OC)c(OC)c4)CC3)c(F)cc2c1=O | 93.7% | 93% | 90.8% | 106% | 92.3% | 90% | 94.6% | 93.4% | 105% |
| COc1cc(-c2nn(-c3cccc(NC(=O)CCN4CCN(c5ccccc5)CC4)c3)cc2-c2ccncc2)ccc1Cl | 24.5% | 47.6% | 34.2% | 6.87% (active) | 4.23% (active) | 10.1% | 15.9% | 2.45% (active) | -36.9% (active) |
| Nc1ccn(Cc2nnc(CCC(=O)c3nc4ccccc4[nH]3)o2)c(=O)n1 | 74.5% | 73.7% | 82% | 34.6% | 66.1% | 84.2% | 63.8% | 97.2% | 103% |
| O=C(CCCCC(=O)Oc1c(Cl)cc(Cl)cc1[N+](=O)[O-])Oc1c(Cl)cc(Cl)cc1[N+](=O)[O-] | 96.5% | 106% | 102% | 106% | 118% | 89.5% | 103% | 101% | 121% |
| COc1cc2c(cc1OC)C(C(CCCCCC(CCC(C)C)C1NCCc3cc(OC)c(OC)cc31)CCC(C)C)NCC2 (stereo not drawn) | -87.4% (active) | -75.6% (active) | -96.7% (active) | -80.3% (active) | -90.4% (active) | -95.4% (active) | -92.9% (active) | -97.8% (active) | -94.5% (active) |
| COc1cc(/C=C/c2cc(/C=C/c3ccc(O)c(OC)c3)[nH]c(=O)n2)ccc1O | 62.8% | 76.2% | 70.8% | 69.7% | 33.7% | 54.6% | 71.7% | 82.6% | 51.8% |
| CCn1cc(C(=O)O)c(=O)c2cc(F)c(N3CCNCC3)cc21 | 108% | 92.3% | 108% | 104% | 115% | 104% | 103% | 108% | 102% |
| O=C(CC(CC(=O)c1ccccc1)c1ccccc1O)c1ccccc1 | 92.8% | 87.8% | 85.8% | 93% | 88.9% | 89.3% | 93% | 96.5% | 106% |
